Compounds without any hit were thinned out: in the full panel of roughly 79,000, 15% have a hit. Unmarked numbers belong to inactive results. Calls of active or inactive are those of the source. No stated cut-off is given here; in the data, active means growth inhibition above about 70%; inactive means the rest.

From PubChem BioAssay (NCI) come the findings set out here.

Experiment [1] can be described thus: NCI Yeast Anticancer Drug Screen. Data for the rad50 strain (AID 155).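 Further: 0% = growth of vehicle-only cultures of the same strain.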 Particulars: S. cerevisiae rad50 strain growth inhibition, stronger effect = higher value. The method in brief:
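Yeast carrying a defined DNA repair defect were exposed to test compounds, and growth was compared with vehicle-treated controls to give percent inhibition.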

Experiment [2] is described as follows: NCI Yeast Anticancer Drug Screen. Data for the mec2-1 strain (AID 157). Particulars: S. cerevisiae mec2-1 strain, stronger effect = higher value. The essentials: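 Readout is yeast growth inhibition, normalised to vehicle-treated controls, in the mec2-1 strain exposed to compound.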
Experiment [3] can be described thus: NCI Yeast Anticancer Drug Screen. Data for the sgs1 mgt1 strain (AID 161).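 Further: 0% = growth of cultures given vehicle only.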 Particulars: S. cerevisiae sgs1 mgt1 strain, stronger effect = higher value. The method in brief: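 Compounds are added to genetically altered yeast, and growth is compared with cultures given vehicle alone to give percent inhibition.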
A short description of experiment [4]: NCI Yeast Anticancer Drug Screen. Data for the cln2 rad14 strain (AID 165).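 Further: 0% = growth equal to vehicle treated cultures.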 Particulars: S. cerevisiae cln2 rad14 strain, stronger effect = higher value. The method in brief: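 Relative to vehicle controls, growth inhibition of compound-treated cln2 rad14 yeast was recorded.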
A short description of experiment [5]: NCI Yeast Anticancer Drug Screen. Data for the bub3 strain (AID 167). Particulars: S. cerevisiae bub3 mutant strain, stronger effect = higher value. The method in brief:
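Compounds were applied to a genetically altered yeast strain carrying a cell-cycle control defect. Growth inhibition was scored against vehicle-treated controls.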

Experiment [6] can be described thus: NCI Yeast Anticancer Drug Screen. Data for the mlh1 rad18 strain (AID 175). Particulars: S. cerevisiae mlh1 rad18 strain growth inhibition, stronger effect = higher value. The essentials:
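Test agents were incubated with a yeast strain of defined genotype (DNA damage repair defect). Inhibition of growth was derived by comparison with vehicle-exposed cultures.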

[7] abbreviates: at 5.0 µM (retest, dose inferred, filed as 0.5).
The mark [8] stands for this setting: at 50.0 µM (retest, dose inferred, filed as 5.0).

Regarding `NC(=O)c1ccccc1OC(=O)NCCO`, the growth inhibition in experiment [1] (setting [7]) was 6%; in experiment [1] (setting [8]), -3%; in experiment [1] (at 50.0 µM) it was 3.2%; in experiment [2] (setting [7]), -2%; in experiment [2] (setting [8]), -5%; in experiment [2] (at 50.0 µM), -1.7%. Besides, the growth inhibition in experiment [3] (setting [7]) was 3%; in experiment [3] (setting [8]), 2%; in experiment [3] (at 50.0 µM) it was -1.2%; in experiment [4] (setting [7]), -1%; in experiment [4] (setting [8]), -7%; in experiment [4] (at 50.0 µM), 35.8%. Also, the growth inhibition in experiment [5] (setting [7]) is -4%; in experiment [5] (setting [8]), 3%; in experiment [5] (at 50.0 µM), 1.7%; in experiment [6] (setting [7]), 0%; in experiment [6] (setting [8]), 7%; in experiment [6] (at 50.0 µM), 7.35%.
Turning to `CC(C)(C)OC(=O)Nc1cccc(Cl)c1`, the growth inhibition in experiment [1] (setting [7]) is 11%; in experiment [1] (setting [8]), 71% (active); in experiment [1] (at 50.0 µM), 73.2% (active); in experiment [2] (setting [7]), -4%; in experiment [2] (setting [8]), 12%; in experiment [2] (at 50.0 µM), 14.8%. For the same molecule, the growth inhibition in experiment [3] (setting [7]) was -1%; in experiment [3] (setting [8]), 7%; in experiment [3] (at 50.0 µM), 55.7%; in experiment [4] (setting [7]) it was -2%; in experiment [4] (setting [8]), -20%; in experiment [4] (at 50.0 µM), 2.9%. In addition, the growth inhibition in experiment [5] (setting [7]) was 46%; in experiment [5] (setting [8]) it was -2%; in experiment [5] (at 50.0 µM) it was 10.2%; in experiment [6] (setting [7]), 4%; in experiment [6] (setting [8]), 33%; in experiment [6] (at 50.0 µM), 80.5% (active).
`CC(=O)NC1C(=O)CC(c2ccccc2)N(C)C1c1ccccc1` (stereo not given): the growth inhibition was 2% in experiment [1] (setting [7]); 2% in experiment [1] (setting [8]); 7.55% in experiment [1] (at 50.0 µM); 2% in experiment [2] (setting [7]); 6% in experiment [2] (setting [8]); 6.55% in experiment [2] (at 50.0 µM). The growth inhibition in experiment [3] (setting [7]) was -2%; in experiment [3] (setting [8]), 1%; in experiment [3] (at 50.0 µM), 25.3%; in experiment [4] (setting [7]), 4%; in experiment [4] (setting [8]), 0%; in experiment [4] (at 50.0 µM), 36.1%. Besides, the growth inhibition in experiment [5] (setting [7]) is 2%; in experiment [5] (setting [8]) it was 3%; in experiment [5] (at 50.0 µM), 18%; in experiment [6] (setting [7]), 1%; in experiment [6] (setting [8]), -7%; in experiment [6] (at 50.0 µM) it was 31.7%.
With `COc1ccc(COCCOCc2nc(C#N)c(N)o2)cc1`, the growth inhibition was 16% in experiment [1] (setting [7]); 8% in experiment [1] (setting [8]); 43.3% in experiment [1] (at 50.0 µM); 13% in experiment [2] (setting [7]); 9% in experiment [2] (setting [8]); 12.1% in experiment [2] (at 50.0 µM). In addition, the growth inhibition in experiment [3] (setting [7]) is 16%; in experiment [3] (setting [8]), 5%; in experiment [3] (at 50.0 µM) it was -25.1%; in experiment [4] (setting [7]) it was 16%; in experiment [4] (setting [8]), 11%; in experiment [4] (at 50.0 µM), -16.8%. Moreover, the growth inhibition in experiment [5] (setting [7]) was 22%; in experiment [5] (setting [8]), 12%; in experiment [5] (at 50.0 µM), -31.7%; in experiment [6] (setting [7]), 10%; in experiment [6] (setting [8]) it was 4%; in experiment [6] (at 50.0 µM) it was -1.6%.
For `CC1CC(=O)OC(C(=O)c2ccccc2)N1c1ccc(C(F)(F)F)cc1N` (stereo not given), the growth inhibition in experiment [1] (setting [7]) was 4%; in experiment [1] (setting [8]), 30%; in experiment [1] (at 50.0 µM), 81.6% (active); in experiment [2] (setting [7]) it was 11%; in experiment [2] (setting [8]) it was 11%; in experiment [2] (at 50.0 µM), 65%. Moreover, the growth inhibition was 8% in experiment [3] (setting [7]); 38% in experiment [3] (setting [8]); 59.4% in experiment [3] (at 50.0 µM); 0% in experiment [4] (setting [7]); 2% in experiment [4] (setting [8]); 56.4% in experiment [4] (at 50.0 µM). The growth inhibition was 2% in experiment [5] (setting [7]); 10% in experiment [5] (setting [8]); 32.2% in experiment [5] (at 50.0 µM); 3% in experiment [6] (setting [7]); 27% in experiment [6] (setting [8]); 88.4% (active) in experiment [6] (at 50.0 µM).
Take `CCCCC/C(=C/C=C/c1ccc(Cl)cc1)CN(C)C`: the growth inhibition in experiment [1] (setting [7]) is 11%; in experiment [1] (setting [8]) it was 97% (active); in experiment [1] (at 50.0 µM) it was 99.5% (active); in experiment [2] (setting [7]) it was 8%; in experiment [2] (setting [8]), 98% (active); in experiment [2] (at 50.0 µM) it was 99.8% (active). Further, the growth inhibition in experiment [3] (setting [7]) was 49%; in experiment [3] (setting [8]), 98% (active); in experiment [3] (at 50.0 µM), 99.7% (active); in experiment [4] (setting [7]) it was 13%; in experiment [4] (setting [8]) it was 97% (active); in experiment [4] (at 50.0 µM) it was 99.5% (active). Also, the growth inhibition in experiment [5] (setting [7]) was 6%; in experiment [5] (setting [8]), 98% (active); in experiment [5] (at 50.0 µM) it was 99.8% (active); in experiment [6] (setting [7]), 7%; in experiment [6] (setting [8]) it was 97% (active); in experiment [6] (at 50.0 µM), 99.7% (active).
For `COc1ccccc1/C=C1\SC(=S)N(/C=C2\C(=O)Oc3ccccc3C2=O)C1=O`, the growth inhibition in experiment [1] (setting [7]) was 1%; in experiment [1] (setting [8]) it was 12%; in experiment [1] (at 50.0 µM) it was 30.9%; in experiment [2] (setting [7]), -3%; in experiment [2] (setting [8]), 27%; in experiment [2] (at 50.0 µM), 18.6%. The growth inhibition in experiment [3] (setting [7]) was 8%; in experiment [3] (setting [8]) it was 12%; in experiment [3] (at 50.0 µM), 54.2%; in experiment [4] (setting [7]), -8%; in experiment [4] (setting [8]) it was 17%; in experiment [4] (at 50.0 µM) it was 58.9%. Further, the growth inhibition in experiment [5] (setting [7]) is 20%; in experiment [5] (setting [8]), 38%; in experiment [5] (at 50.0 µM), 32.2%; in experiment [6] (setting [7]), -16%; in experiment [6] (setting [8]) it was 14%; in experiment [6] (at 50.0 µM), 53.7%.
Regarding `CSc1nc(=Nc2ccccc2)sn1-c1ccccc1`, the growth inhibition in experiment [1] (setting [7]) was 10%; in experiment [1] (setting [8]) it was 98% (active); in experiment [1] (at 50.0 µM), 98.8% (active); in experiment [2] (setting [7]), 26%; in experiment [2] (setting [8]), 98% (active); in experiment [2] (at 50.0 µM), 99.5% (active). In addition, the growth inhibition in experiment [3] (setting [7]) was 27%; in experiment [3] (setting [8]) it was 98% (active); in experiment [3] (at 50.0 µM), 99.2% (active); in experiment [4] (setting [7]), 27%; in experiment [4] (setting [8]), 97% (active); in experiment [4] (at 50.0 µM), 99.4% (active). The growth inhibition was 41% in experiment [5] (setting [7]); 98% (active) in experiment [5] (setting [8]); 99.3% (active) in experiment [5] (at 50.0 µM); 15% in experiment [6] (setting [7]); 98% (active) in experiment [6] (setting [8]); 99% (active) in experiment [6] (at 50.0 µM).
Take `O=C(O)C(S(=O)(=O)O)S(=O)(=O)O`: the growth inhibition was 99% (active) in experiment [1] (setting [7]); 99% (active) in experiment [1] (setting [8]); 99.2% (active) in experiment [1] (at 50.0 µM); 54% in experiment [2] (setting [7]); 99% (active) in experiment [2] (setting [8]); 99.4% (active) in experiment [2] (at 50.0 µM). The growth inhibition was 100% (active) in experiment [3] (setting [7]); 99% (active) in experiment [3] (setting [8]); 99.1% (active) in experiment [3] (at 50.0 µM); 100% (active) in experiment [4] (setting [7]); 99% (active) in experiment [4] (setting [8]); 99.3% (active) in experiment [4] (at 50.0 µM). Moreover, the growth inhibition was 99% (active) in experiment [5] (setting [7]); 99% (active) in experiment [5] (setting [8]); 98.4% (active) in experiment [5] (at 50.0 µM); 99% (active) in experiment [6] (setting [7]); 99% (active) in experiment [6] (setting [8]); 99.3% (active) in experiment [6] (at 50.0 µM).
Take `CCC(CC)(c1ccc(C)cc1)c1ccc(C)cc1`: the growth inhibition was -12% in experiment [1] (setting [7]); 99% (active) in experiment [1] (setting [8]); 99.5% (active) in experiment [1] (at 50.0 µM); -10% in experiment [2] (setting [7]); 99% (active) in experiment [2] (setting [8]); 99.2% (active) in experiment [2] (at 50.0 µM). In addition, the growth inhibition was -6% in experiment [3] (setting [7]); 99% (active) in experiment [3] (setting [8]); 98.8% (active) in experiment [3] (at 50.0 µM); -80% in experiment [4] (setting [7]); 99% (active) in experiment [4] (setting [8]); 77.2% (active) in experiment [4] (at 50.0 µM). Besides, the growth inhibition in experiment [5] (setting [7]) was 22%; in experiment [5] (setting [8]) it was -55%; in experiment [5] (at 50.0 µM), 92.3% (active); in experiment [6] (setting [7]) it was 7%; in experiment [6] (setting [8]) it was 99% (active); in experiment [6] (at 50.0 µM), 99.6% (active).
